Where a chain is given by its changes, count along the chain named. The full ranking holds about 24,000 sequences; the median of “enrichment r” is about 0.99, and the highest 2% start at about 3.7. What follows is part of a selection rich in the highest values, with near analogues and random picks from the rest.
T1: UNK ZnF1-3 (human, UniProt Q9C0B0 31-174)
T1 sequence: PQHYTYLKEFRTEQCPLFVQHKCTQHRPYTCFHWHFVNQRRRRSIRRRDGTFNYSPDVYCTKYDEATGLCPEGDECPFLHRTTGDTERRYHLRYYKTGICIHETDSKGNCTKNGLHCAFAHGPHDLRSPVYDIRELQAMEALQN

B1: chr8:74858975:74858976:-_ENSG00000154582_ENST00000284811|hu_hu|FALSE|FALSE (ssRNA)
RNA: GGGAGUUCUACAGUCCGACGAUCAACCUUGUACGUAAAAUACAUGCAUACUUUCGAUAGCACAUGUGAAGGUAUCUCUCUAAAAUUGACCUCAUUGGUUUCGUUCUCAGCAAACUGACCUGGGCCACUCAACAUGGCUUUUAUCAACAGAGGAUUGAGCAUCA
B2: chr11:100882373:100882374:+_ENSMUSG00000019302_ENSMUST00000044721|mus_mus|mus_mus_mus_hu_True|38_68 (ssRNA)
RNA: GGGAGUUCUACAGUCCGACGAUCUUCCUGGUUUGUGUUGAUUUCCUUCAGUUCAUUUUCAAUCUUCUCGAAAUUGGCCUCUAAGUCAAUCAUGUCCCGAGGGAAGGGAACCUCUGGGUUUUCACCGGUGUCCAUAAUCGGAAUCAACAGAGGAUUGAGCAUCA
B3: chr17:56552419:56552420:-_ENSMUSG00000013236_ENSMUST00000086828|mus_mus|mus_mus_mus_hu_False|58_98 (ssRNA)
RNA: GGGAGUUCUACAGUCCGACGAUCAAAAAAUACACUAUAAAAAAAAAAUGAAAUGUCACGGGAUACAGUUACACUGACACUAUUAAAAGAAAGCUGGAUUCUGGUCCCAGCCCAGUGUCCCCAGGCUGCAGAGCGGGGAGGAGCCAACAGAGGAUUGAGCAUCA
B4: chr17:56552419:56552420:-_ENSMUSG00000013236_ENSMUST00000086828|mus_mus|mus_mus_mus_hu_False|58_58 (ssRNA)
RNA: B3 RNA with A38U, A39U
B5: chr2:4828950:4828951:+_ENSMUSG00000026662_ENSMUST00000115019|mus_mus|motif|central (ssRNA)
RNA: GGGAGUUCUACAGUCCGACGAUCAAAAUCUAGUCUCCCCCAAUAAAUUGUAUUUUAGGCAAAAUCCUCCCAAAUGCUUCGGAAAUAAUACUAAAAAGGGCAUCUGAUUAUACAAGAGCAAUUAAAAAAAUUAAAUAUUUAUUUCAACAGAGGAUUGAGCAUCA
B6: 75889693_75893847_892_3pUTR_ENSG00000185009_ENST00000355264|human|control|control (ssRNA)
RNA: GGGAGUUCUACAGUCCGACGAUCCAGAUAGUUUAAUGCAAGCAUCAAUGACCCCCUGAAUUUCUGCAAAGACUGUAGAUCCUGAUUUAUCUAUAAUUGCGUCUAUUUCUUCAACAACAUCAAAAUAGGCUUCAUUGUUUGUGUCAACAGAGGAUUGAGCAUCA
B7: chr2:4828950:4828951:+_ENSMUSG00000026662_ENSMUST00000115019|mus_mus|FALSE|FALSE (ssRNA)
RNA: B5 RNA with G80U, G81A
B8: 105548853_105553245_153_3pUTR_ENSMUSG00000068798_ENSMUST00000090678|mouse|control|control (ssRNA)
RNA: GGGAGUUCUACAGUCCGACGAUCAUUUUUCAACAAAAAUCCCCUGAACAAACUGAACUGUCAGAGCAGACUUCCCCACGCCUCCUGAACCAAGGACUACUAGCUUGUACUCACGCAUGAUGCGCUCUGUUUAAAUAUUGACAACAACAGAGGAUUGAGCAUCA
B9: chr16:14299702:14299703:-_ENSMUSG00000022677_ENSMUST00000023357|mus_mus|FALSE|FALSE (ssRNA)
RNA: GGGAGUUCUACAGUCCGACGAUCCUCAAUUCAGAGUCCCUCUCCCCAAAUGACUCUAGCUUGUAUCAAGUUGAUAUAAAACUAGCCAGGGCAGGCAAUAAUAAUUCAGGUAUUUUUUAAAAAAUCAAACUUCAUAUAAAUUAACAACAGAGGAUUGAGCAUCA
B10: chr16:14299702:14299703:-_ENSMUSG00000022677_ENSMUST00000023357|mus_mus|motif|central (ssRNA)
RNA: B9 RNA with U82G, A83G
B11: chr10:112362630:112362631:-_ENSMUSG00000074748_ENSMUST00000099276|mus_mus|motif|central (ssRNA)
RNA: GGGAGUUCUACAGUCCGACGAUCGGAUUACUUAUUAAAAAAUAAGAAUCUCCAAAACAAAGGACAGUGGUGAAUUUCAAACGGCCCUCCCCCAAUGAUCCCAGCAUGCGAUAAUGCCAGGUAGUGGCCCCUGGGCAUGCGAUGCAACAGAGGAUUGAGCAUCA

Each binder was assayed against T1, UNK ZnF1-3 (assay: nsRBNS (natural sequence RNA bind-n-seq); RBNS binding buffer (assumed for nsRBNS): 25 mM Tris pH 7.5, 150 mM KCl, 3 mM MgCl2, 0.01% Triton X-100, 500 ug/ml BSA, 20 U/ml SUPERase-In, 4 C; UNK is unkempt and MSI1 is Musashi-1; names of the RNAs are library labels; protein concentration not given here; high values mean tight binding).
Work on B1 yielded a binding signal of 0.5 enrichment R. Work on B2 yielded a binding signal of 0.443 enrichment R. Work on B3 yielded a binding signal of 8.92 enrichment R. Work on B4 yielded a binding signal of 3.59 enrichment R. Binder B5 has a binding signal of 14.3 enrichment R. With B6 the binding signal was 0.939 enrichment R. For B7, the binding signal was 4.12 enrichment R. Work on B8 yielded a binding signal of 1.18 enrichment R. In the case of B9, the binding signal is reported as 3.28 enrichment R. Binder B10 has a binding signal of 3.78 enrichment R. Work on B11 yielded a binding signal of 0.719 enrichment R.
